IL-1B inflam inh – inflammasome signaling inhibition, IL-1 beta readout; THP-1 LPS/ATP IL-1B secretion, AlphaLISA, 16 h; hits give low values; activity change, % at 57.5 µM; 360,000 tested, 4.7% active; AID 743279; in the data active means activity change below about -50%; inconclusive means mostly about -30% to -49%
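Secreted IL-1B measured by AlphaLISA bead assay after 16 h compound exposure of THP-1 cells; compounds (final up to 57.5 uM) added 1 h before LPS (250 ng/mL) and ATP (1.25 mM) stimulation; lower signal means less secretion.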
HT1080-NT tox – kills 2HG-producing HT-1080-NT fibrosarcoma cells | HT-1080-NT fibrosarcoma viability, CellTiter-Glo ATP luminescence, 48 h | Potency, µM (series often up to 46.1 µM), without a hit: at the highest dose activity, negative = less viability, actives largely listed as cytotoxic | 360,000 tested, 1.6% active | AID 686970;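 further: NT is the 2HG producing partner of a matched IDH1 knockdown line; potency means the concentration at half of the fitted maximal effect; 0% = DMSO-treated cells and -100% = media-only wells without cells; nearly all actives have a fitted effect of over 55% in size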
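Luminescent CellTiter-Glo readout after 48 hours of compound exposure at 37 degrees C defined viability of HT-1080-NT cells. Activity was normalized to DMSO wells and cell-free media wells; concentration-response curves were fitted and assigned curve classes.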
DT40 TDP1 no CPT – qHTS for Inhibitors of human tyrosyl-DNA phosphodiesterase 1 (TDP1): qHTS in cells in absence of CPT; DT40 Tdp1-/- hTDP1 cells, no CPT, ATP luminescence, 48 h; Potency, µM (highest dose often 46.2 µM), inactives show top-dose activity change, negative = growth inhibition, actives largely listed as inhibitors; 420,000 tested, 15% active; AID 686978, 2013; further: potency means the concentration at half of the fitted maximal effect; nearly all actives have a fitted effect of over 55% in size
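DT40 Tdp1-/-;hTDP1 cells, no CPT (DMSO vehicle only), 400 cells/well; compounds pin-transferred; ≥48 hr, 37 °C; CellTiter-Glo 30 min RT dark, luminescence read.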
HT1080 IDH1KD tx – HT-1080 IDH1 knockdown cell toxicity (counter line); HT-1080 IDH1 knockdown viability, ATP luminescence, 48 h; Potency, µM (top dose mostly 46.1 µM), for inactives: at the highest dose activity, negative = toxicity, most hits filed as cytotoxic; 360,000 tested, 2% active;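 further: potency means the concentration at half of the fitted maximal effect; 0% = DMSO wells and -100% = cell-free medium wells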
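Cytotoxicity counter-line: IDH1KD HT-1080, 48 h, CellTiter-Glo. Curves classed by r2, magnitude and activity.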
DT40 TDP1 CPT – growth inhibition of DT40 Tdp1-/-;hTDP1 cells with camptothecin (screen for TDP1 inhibitors); chicken DT40 Tdp1-/-;hTDP1 cells + 20 nM CPT, ATP luminescence, 48 h; Potency, µM (doses to about 46.2 µM), for inactives: top-dose activity change, negative = growth inhibition, usual class: inhibitors; 420,000 tested, 12% active; AID 686979; further: potency means the concentration at half of the fitted maximal effect; nearly all actives have a fitted effect of over 55% in size
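Chicken DT40 Tdp1-/- cells stably complemented with human TDP1 were seeded at 400 cells/well in medium containing 20 nM camptothecin, exposed to pin-transferred compounds, and grown at 37 °C for at least 48 hr. Viability was read as ATP luminescence.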
The depositor's hits bear a star. Shown are actives, neighbours in structure and some others; about 19% of the full set was active somewhere. Unless noted, the call rests on the fitted dose curve; in most records, active means well fitted curve in the direction sought with a large enough effect; inconclusive means small, poorly fitted or top-dose-only effect, or another doubt; inactive means no such curve, though single readings can be large; an effect the other way counts as inactive or inconclusive. Unless noted, on the % scale 0 is the no-effect control and ±100 the full control effect.

Screening Oc1ccc(Cl)cc1CNCc1ccc(F)c(F)c1 returned IL-1B inflam inh inconclusive, HT1080-NT tox 1%, DT40 TDP1 no CPT -23%, HT1080 IDH1KD tx -3% and DT40 TDP1 CPT inconclusive.
Screening OCCC1CN(Cc2cc3c(cc2Cl)OCO3)CCN1Cc1ccccc1 (centres undefined) returned IL-1B inflam inh -25, HT1080-NT tox -9%, DT40 TDP1 no CPT inconclusive, HT1080 IDH1KD tx -18% and DT40 TDP1 CPT inconclusive.
Screening COc1ccc(NC(=O)c2ccc(NC(=O)CN3CCN(c4ccc(O)cc4)CC3)cc2)cc1 returned IL-1B inflam inh 9, HT1080-NT tox -15%, DT40 TDP1 no CPT inconclusive, HT1080 IDH1KD tx inconclusive and DT40 TDP1 CPT -26%.
`O=C(O)C(Cc1ccccc1[N+](=O)[O-])N1C(=O)c2ccccc2C1=O` (centres undefined) gave IL-1B inflam inh 37, HT1080-NT tox -3%, DT40 TDP1 no CPT -11%, HT1080 IDH1KD tx 8% and DT40 TDP1 CPT -1%.
Screening Cn1c(/C=N/Nc2nc3ccccc3[nH]2)nc2ccccc21 returned IL-1B inflam inh 8, HT1080-NT tox -30%, DT40 TDP1 no CPT 29µM*, HT1080 IDH1KD tx inconclusive and DT40 TDP1 CPT inconclusive.
`CCOC(=O)N1CCN(c2ccc(C(=O)c3cccc(F)c3)cc2)CC1` gave IL-1B inflam inh inconclusive, HT1080-NT tox inconclusive, DT40 TDP1 no CPT 21µM*, HT1080 IDH1KD tx -1% and DT40 TDP1 CPT 13µM*.
`Cc1cccc(C)c1OCC(=O)Nc1cccc(-c2nnc(-c3ccccc3)o2)c1` gave IL-1B inflam inh -3, HT1080-NT tox -3%, DT40 TDP1 no CPT 16µM*, HT1080 IDH1KD tx -9% and DT40 TDP1 CPT 18µM*.
For CCC1CCc2nc3sc(C(=O)Nc4ccc(C)cc4C)c(N)c3cc2C1 (centres undefined) the results were DT40 TDP1 no CPT 23µM* and DT40 TDP1 CPT inconclusive.
For CCOC(=S)SCC(=O)N1CCc2cc(OC)c(OC)cc2C1C1C(=O)CC(C)(C)CC1=O (centres undefined) the results were IL-1B inflam inh 0, HT1080-NT tox -8%, DT40 TDP1 no CPT 6%, HT1080 IDH1KD tx -7% and DT40 TDP1 CPT 17%.
Screening Cn1c(=O)c2cc(NC(=O)Nc3ccccc3)ccc2n1Cc1ccccc1 returned IL-1B inflam inh -18, HT1080-NT tox -28%, DT40 TDP1 no CPT inconclusive, HT1080 IDH1KD tx inconclusive and DT40 TDP1 CPT inconclusive.
`Cc1ccc(NC(=O)CSc2nc3ccccc3n2CC(=O)N2CCC(C)CC2)cc1C` gave DT40 TDP1 no CPT 18µM* and DT40 TDP1 CPT inconclusive.
Screening COc1ccccc1C(CNC(=O)c1cccc(S(=O)(=O)N2CCCc3ccccc32)c1)N(C)C (centres undefined) returned IL-1B inflam inh inconclusive, HT1080-NT tox -20%, DT40 TDP1 no CPT inconclusive, HT1080 IDH1KD tx -6% and DT40 TDP1 CPT inconclusive.
Cc1cccc(OCC(=O)Nc2cc(-c3nc4cc(Cl)ccc4o3)ccc2C)c1 was read as DT40 TDP1 no CPT inconclusive and DT40 TDP1 CPT 7.1µM*.
For COc1cccc(N2CCN(c3c4c(nc5ncnn35)CCC4)CC2)c1 the results were IL-1B inflam inh -14, HT1080-NT tox -2%, DT40 TDP1 no CPT 16µM*, HT1080 IDH1KD tx -22% and DT40 TDP1 CPT inconclusive.
COc1ccc(C2=CC(=O)CC(c3ccc(OC)cc3)C2)cc1 (centres undefined) was read as IL-1B inflam inh -24, HT1080-NT tox -15%, DT40 TDP1 no CPT inconclusive, HT1080 IDH1KD tx 7% and DT40 TDP1 CPT 8%.
`Cc1ccc(Cn2c(C(=O)O)c(CNCc3cccs3)c3ccc(C)cc32)cc1` gave DT40 TDP1 no CPT inconclusive and DT40 TDP1 CPT 15µM*.
COc1cccc(CNS(=O)(=O)c2ccc3c(c2)C(C)(C)C(=O)N3C)c1 was read as IL-1B inflam inh 39, HT1080-NT tox 12%, DT40 TDP1 no CPT 1%, HT1080 IDH1KD tx 2% and DT40 TDP1 CPT 2%.
For CC(=O)/C(C#N)=C1\NC(=O)C(Cc2ccccc2C)S1 (centres undefined) the results were HT1080-NT tox -24%, DT40 TDP1 no CPT 2.3µM*, HT1080 IDH1KD tx inconclusive and DT40 TDP1 CPT inconclusive.
For CC(C)c1cccc(-c2csc(C(O)c3cccc(Cl)c3)n2)c1 (centres undefined) the results were IL-1B inflam inh 10, HT1080-NT tox inconclusive, DT40 TDP1 no CPT 21µM*, HT1080 IDH1KD tx inconclusive and DT40 TDP1 CPT 23µM*.
`COc1ccc(CCNC(=O)c2ccc(COc3ccccc3OC)o2)cc1` gave IL-1B inflam inh -21, HT1080-NT tox -2%, DT40 TDP1 no CPT 12µM*, HT1080 IDH1KD tx -1% and DT40 TDP1 CPT -19%.
Screening CCCN(CC(=O)Nc1ccccc1C)C(=O)/C=C/c1ccc(OC)c(OC)c1 returned IL-1B inflam inh -10, HT1080-NT tox -5%, DT40 TDP1 no CPT -17%, HT1080 IDH1KD tx -1% and DT40 TDP1 CPT -29%.
Nn1c(SC/C=C/c2ccccc2)nnc1-c1cccnc1 was read as IL-1B inflam inh 0, HT1080-NT tox 2%, DT40 TDP1 no CPT -17%, HT1080 IDH1KD tx 12% and DT40 TDP1 CPT -2%.
`CC1(C(=O)Nc2ccc(Cl)c(Cl)c2)CCN1C(=O)Cc1ccc(-c2ccccc2)cc1` (centres undefined) gave IL-1B inflam inh 6, HT1080-NT tox inconclusive, DT40 TDP1 no CPT 18µM*, HT1080 IDH1KD tx inconclusive and DT40 TDP1 CPT 15µM*.
`O=C(Nc1ccccc1C(=O)OCc1cc(=O)n2nc(C3CC3)sc2n1)c1cccc(F)c1` gave DT40 TDP1 no CPT 0% and DT40 TDP1 CPT -8%.
`COc1ccc(S(=O)(=O)NCc2ccccn2)cc1Br` gave IL-1B inflam inh -12, HT1080-NT tox 5%, DT40 TDP1 no CPT -2%, HT1080 IDH1KD tx 8% and DT40 TDP1 CPT -10%.
O=C(NC1CC1)C1CCN(C2CCN(C(=O)c3ccc4cccc(F)c4n3)CC2)CC1 was read as IL-1B inflam inh 15, HT1080-NT tox 21%, DT40 TDP1 no CPT -6%, HT1080 IDH1KD tx 1% and DT40 TDP1 CPT -10%.
O=C(CCCOc1ccccc1)NC(=S)Nc1ccccc1 was read as IL-1B inflam inh 8, HT1080-NT tox -8%, DT40 TDP1 no CPT inconclusive, HT1080 IDH1KD tx -4% and DT40 TDP1 CPT inconclusive.

Screening results as filed in PubChem BioAssay.
